Source: PubChem (National Center for Advancing Translational Sciences (NCATS))
KinaseGlo FLuc – Kinase-Glo luciferase inhibition (counter-screen). Kinase-Glo luciferase, ATP luminescence, 8 min. AID 1379. Q27757. Potency, µM (doses to about 38.3 µM), for the others: at the highest dose activity change, negative = inhibition, most hits filed as inhibitors. 200,000 compounds, 0.28% hits; also: % is scaled to controls: 0 for no effect and ±100 for the full control effect; nearly all actives have a fitted effect of over 60% in size
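Inhibition of Kinase-Glo luciferase light generation was assessed at 10 uM ATP in pH 7.2 imidazole buffer, with luminescence measured after eight minutes at ambient temperature.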
Rab9 promoter act – activates the Rab9 promoter | Huh7 Rab9 promoter-luciferase reporter, luminescence, 24 h | Potency, µM (top dose mostly 9.22 µM), inactives show at the highest dose activation, negative = inhibition, hits mostly activators | 320,000 compounds, 2.8% hits | AID 485297; also: % of control where 0% means no effect; nearly all actives have a fitted effect of over 60% in size
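Quantitative HTS format; Huh7 Rab9-luciferase reporter cells (1500/well) receive compound 2 h post-plating, incubate 24 h at 37 °C, then get luciferase reagent for 10 min before luminescence reading.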
FLuc modulator – firefly luciferase modulation, counter-screen for miR-21 project; P08659; purified FLuc, Km substrates, luminescence inhibition; Potency, µM (highest dose often 57.5 µM), for inactives: top-dose activity change, negative = inhibition, actives largely listed as inhibitors; 360,000 compounds, 6.9% hits;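 also: plate controls were vehicle for no effect and reference inhibitor for full effect; nearly all actives have a fitted effect of over 55% in size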
Target sequence (P08659 whole entry, looked up): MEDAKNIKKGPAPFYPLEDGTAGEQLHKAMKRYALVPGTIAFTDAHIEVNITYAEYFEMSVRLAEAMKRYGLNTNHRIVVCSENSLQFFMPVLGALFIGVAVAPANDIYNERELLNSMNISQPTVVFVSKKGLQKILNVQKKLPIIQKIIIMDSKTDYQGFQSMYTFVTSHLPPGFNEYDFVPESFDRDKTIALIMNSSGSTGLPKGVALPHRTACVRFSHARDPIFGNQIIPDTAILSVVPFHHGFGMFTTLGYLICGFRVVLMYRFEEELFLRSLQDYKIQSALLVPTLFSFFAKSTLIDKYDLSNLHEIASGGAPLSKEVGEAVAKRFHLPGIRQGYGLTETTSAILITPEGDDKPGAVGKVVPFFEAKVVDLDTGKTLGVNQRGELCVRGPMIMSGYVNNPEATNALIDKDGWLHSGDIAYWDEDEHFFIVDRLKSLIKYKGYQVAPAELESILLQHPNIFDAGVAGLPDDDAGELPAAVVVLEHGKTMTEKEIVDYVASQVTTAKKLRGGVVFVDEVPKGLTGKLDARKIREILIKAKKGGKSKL
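Purified P. pyralis luciferase (10nM final) with 10uM D-luciferin and 10uM ATP (Km levels) in 50mM Tris acetate pH 7.5, 10mM Mg acetate, 0.01% Tween-20, 0.05% BSA; qHTS 6-point titration, ~60 µM downward; luminescence read.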
ELG1 genotoxic – inducers of genotoxicity in HEK293T ELG1-luciferase cells; AID 504466; 330,000 compounds, 1.3% hits; HEK293T ELG1-luciferase reporter, luminescence, 16 h; Potency, µM (titrated, usually from 46 µM), without a hit: at the highest dose activity change, positive = activation, actives largely listed as activators; also: % of control where 0% means no effect; nearly all actives have a fitted effect of over 60% in size
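Luminescence read-out: rising ELG1-luciferase signal, reflecting elevated ELG1 protein under genetic stress, flags genotoxic compounds. Cells were treated for 16 hr at 37 °C before ONE-Glo detection.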
NPC1 promoter act – activators of NPC1 promoter | Potency, µM (doses to about 9.22 µM), for inactives: top-dose activation, most hits filed as activators | Huh7 NPC1 promoter luciferase reporter, 24 h | AID 485313 | 320,000 compounds, 2.4% hits; also: % of control where 0% means no effect; nearly all actives have a fitted effect of over 60% in size
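Huh7 cells stably carrying NPC1 promoter–luciferase, plated in Opti-MEM with 10% FBS for 2 h, were exposed to compound in DMSO for 24 h at 37 °C; luciferase reagent was added for 10 min and luminescence read.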
SMN2 splice enh – increases expression of the SMN2 splice variant; 210,000 compounds, 2.8% hits; AID 1458; HEK293 SMN2-luciferase splicing reporter, luminescence, 30-36 h; Potency, µM (top dose mostly 46.1 µM), for the others: top-dose activity change, positive = activation, hits mostly activators; also: % of control where 0% means no effect; nearly all actives have a fitted effect of over 55% in size
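qHTS luciferase splicing reporter: luminescence rises when SMN2 exon 7 is included in transfected HEK293 cells. Compound exposure lasted 30-36 h at 37C, with 4.5 mM final sodium butyrate as control, followed by a ONE-Glo read.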
* = called active by the depositor; [ ] = another dose, or the depositor's remark. A selection: hits, their analogues and other compounds. The true share with any hit is near 7.3%. Calls follow the shape of the dose curve; as a rule, active = well fitted curve in the direction sought with a large enough effect; inconclusive = small, poorly fitted or top-dose-only effect, or another doubt; inactive = no such curve, though single readings can be large; an effect the other way counts as inactive or inconclusive. Potency is read from the fitted curve at half-maximal effect.

Screening CCn1c(C)cc(C(=O)CN2C(=O)c3ccccc3S2(=O)=O)c1C returned Rab9 promoter act inconclusive, ELG1 genotoxic 1% and NPC1 promoter act inconclusive.
For COc1ccccc1NC(=O)CSc1nnc(NC(=O)NC2CCCCC2)s1 the results were FLuc modulator 2.4µM*.
Screening O=C(/C=C/Nc1ccc(F)cc1F)c1cccs1 returned KinaseGlo FLuc 7.9µM*, Rab9 promoter act 2µM*, FLuc modulator 0.11µM*, ELG1 genotoxic inconclusive, NPC1 promoter act 0.56µM* and SMN2 splice enh 0.4µM*.
For O=C(O/N=C1\CCS(=O)(=O)c2sccc21)c1ccc(F)cc1 the results were KinaseGlo FLuc -1%, Rab9 promoter act -5%, FLuc modulator inconclusive, ELG1 genotoxic 0%, NPC1 promoter act -1% and SMN2 splice enh 3%.
CCNc1nc(NCC)nc(N/N=C/c2ccc(N(C)C)cc2)n1 was read as KinaseGlo FLuc 6%, Rab9 promoter act -3%, FLuc modulator inconclusive, ELG1 genotoxic -1%, NPC1 promoter act 2% and SMN2 splice enh 4%.
For COc1ccc(C(=O)Nc2ccc(-c3nc4cc(C)ccc4o3)c(O)c2)cc1 the results were FLuc modulator -3% and SMN2 splice enh 1%.
For Cc1ccc(NC(=O)Cn2nc(C)n3cccc3c2=O)c(C)c1 the results were FLuc modulator -1%.
O=C(/C=C/c1ccc2c(c1)OCCO2)c1ccccc1 was read as Rab9 promoter act 1µM*, FLuc modulator 0.48µM*, ELG1 genotoxic inconclusive and NPC1 promoter act 2.8µM*.
CCOC(=O)N/N=C(\C)c1ccc(Br)cc1 was read as KinaseGlo FLuc 15%, Rab9 promoter act 17%, FLuc modulator 17µM*, ELG1 genotoxic inconclusive, NPC1 promoter act 12% and SMN2 splice enh -11%.
`COc1ccc(/C=N/Nc2nc3ccccc3s2)cc1O` gave KinaseGlo FLuc -9%, Rab9 promoter act inconclusive, FLuc modulator 0.24µM*, ELG1 genotoxic 2.3µM*, NPC1 promoter act inconclusive and SMN2 splice enh 17%.
For O=C(Nc1nc2ccc(Cl)cc2s1)C1CCCO1 (stereo not given) the results were KinaseGlo FLuc -3%, Rab9 promoter act 3.5µM*, FLuc modulator 6.7µM*, ELG1 genotoxic 4.6µM*, NPC1 promoter act 1µM* and SMN2 splice enh 22µM*.
O=c1cc(-c2ccccc2)nc(SCc2nc(-c3cccc(C(F)(F)F)c3)no2)[nH]1 was read as FLuc modulator -15%.
COc1ccc(C2CC(c3ccc(C)o3)=NN2C(C)=O)cc1 (stereo not given) was read as KinaseGlo FLuc 0%, Rab9 promoter act inconclusive, FLuc modulator inconclusive, ELG1 genotoxic inconclusive, NPC1 promoter act inconclusive and SMN2 splice enh 13µM*.
Screening Cc1ccc2nc(NC(=O)c3ccc(Cn4cc(Cl)cn4)o3)sc2c1 returned KinaseGlo FLuc -1%, Rab9 promoter act 14%, FLuc modulator 7.6µM*, ELG1 genotoxic 1%, NPC1 promoter act 10% and SMN2 splice enh -32%.
For O=C(Nc1nnc(-c2cc(Cl)ccc2Cl)o1)C1=COCCO1 the results were Rab9 promoter act -2%, FLuc modulator -30%, ELG1 genotoxic 3% and NPC1 promoter act 11%.
For O=C(NCc1cccnc1)/C(=C/c1ccc(-c2cccc(Cl)c2)o1)S(=O)(=O)c1ccccc1 the results were KinaseGlo FLuc 5%, Rab9 promoter act -27%, FLuc modulator 2%, ELG1 genotoxic -22%, NPC1 promoter act -29% and SMN2 splice enh -99%.
`Cc1cccc(OCCCn2c(=O)sc3ccccc32)c1` gave KinaseGlo FLuc -8%, Rab9 promoter act 3.2µM*, FLuc modulator 21µM*, ELG1 genotoxic inconclusive, NPC1 promoter act 6% and SMN2 splice enh -5%.
Screening Cc1cc(/C=C2\NC(=O)NC2=O)c(C)n1-c1cccnc1 returned Rab9 promoter act 1%, FLuc modulator 15µM*, ELG1 genotoxic 17% and NPC1 promoter act 22%.
For COc1ccc(S(=O)(=O)Nc2cc(-c3cn4cccc(C)c4n3)ccc2C)cc1C the results were FLuc modulator inconclusive and SMN2 splice enh 18%.
Screening O=C(c1ccncc1)N1CCC[C@@]2(CCN(C(c3ccccc3)c3ccccc3)C2)C1 returned KinaseGlo FLuc -2% and SMN2 splice enh -14%.
Screening CC(C)c1cc(C(F)(F)F)n2nc(C(=O)Nc3ccc4c(c3)OCO4)cc2n1 returned KinaseGlo FLuc 4%, Rab9 promoter act inconclusive, FLuc modulator 12µM*, ELG1 genotoxic inconclusive, NPC1 promoter act 28% and SMN2 splice enh 9%.
`COc1cc2c(cc1NCc1ccc3c(c1)OCO3)oc1ccccc12` gave KinaseGlo FLuc 3%, Rab9 promoter act -2%, FLuc modulator inconclusive, ELG1 genotoxic 15%, NPC1 promoter act 26% and SMN2 splice enh 22µM*.
For CCc1ccc(-c2nc(CS(=O)CC(=O)NCCc3ccc(Cl)cc3)c(C)o2)cc1 (stereo not given) the results were FLuc modulator -17%.
Screening O=C(Nc1ccc(Cl)c(S(=O)(=O)N2CCOCC2)c1)c1ccc2c(c1)OCO2 returned ELG1 genotoxic -12%.
COc1cc(/C=C(\C#N)c2ccccn2)ccc1OCc1ccccc1Cl was read as Rab9 promoter act 2%, FLuc modulator -16%, ELG1 genotoxic -2% and NPC1 promoter act -1%.
For Cc1cccc(OCCn2c(=O)n(C)c3ccccc32)c1 the results were KinaseGlo FLuc 0%, Rab9 promoter act 1.8µM*, FLuc modulator 15µM*, ELG1 genotoxic 6.5µM*, NPC1 promoter act 3.2µM* and SMN2 splice enh 13µM*.
For CCc1cccc(NC(=O)CSc2ncc3c(n2)-c2ccc(Cl)cc2N(Cc2ccccc2)S3(=O)=O)c1 the results were FLuc modulator -4%.
COc1cccc(CNC(=O)CCc2c(C)nc3c(c(C)nn3-c3ccc(C)c(C)c3)c2C)c1 was read as FLuc modulator -5% and SMN2 splice enh -9%.
For CCn1nc(C(=O)OCC(=O)c2ccc3c(c2)OCCO3)c2ccccc2c1=O the results were KinaseGlo FLuc -3%, Rab9 promoter act -6%, FLuc modulator 2.4µM*, ELG1 genotoxic -1%, NPC1 promoter act 0% and SMN2 splice enh -7%.
O=C(NCc1ccco1)/C(=C\C=C\c1ccccc1)NC(=O)c1ccccc1Br was read as KinaseGlo FLuc 0%, Rab9 promoter act 2%, FLuc modulator 27µM*, ELG1 genotoxic -15%, NPC1 promoter act -1% and SMN2 splice enh -10%.
For Cc1cc2sc(NC(=O)c3ccco3)nc2cc1Cl the results were Rab9 promoter act 1.1µM*, FLuc modulator 1.3µM*, ELG1 genotoxic inconclusive and NPC1 promoter act 1.4µM*.
